Some test systems named below: DU-145 prostate; K-562 leukemia; MALME-3M melanoma; MDA-MB-231 breast; RXF 393 renal; SF-268 CNS; SF-539 CNS; UACC-257 melanoma; M14 melanoma; HCT-15 colon; HT29 colon; SNB-75 CNS; SNB-19 CNS; U251 CNS; PC-3 prostate; SK-MEL-5 melanoma; UACC-62 melanoma; LOX IMVI melanoma; SK-MEL-28 melanoma.
Assay in all cases: NCI-60 one-dose screen, 48 h (100 = growth as untreated, 0 = no growth, -100 = all killed)
Conditions in all cases: 10 µM unless noted

Structures are written as SMILES. Compounds without any hit were thinned out: in the full panel of roughly 83,000, 20% have a hit.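 Testing used 96-well plates and a 48-hour single-concentration exposure. Example: -40 means 40% of the starting cells died.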 Unmarked numbers belong to inactive results. The source made the active and inactive calls. The calls were made as follows: active = growth percent below 10; inactive = the rest.

Consider `C=CCn1c(SCC(=O)Nc2ccc(C(=O)/C=C/c3ccccc3)cc2)nnc1-c1ccc(OC)c(OC)c1`, for which the growth is 89.6% with DU-145 prostate; 47.5% in the assay with K-562 leukemia; 105% in the assay on MALME-3M melanoma; 77.1% in the assay with MDA-MB-231 breast; 85.7% in the assay with RXF 393 renal; 86% in the assay on SF-268 CNS. The growth in the assay with SF-539 CNS was 92.1%; with UACC-257 melanoma, 79.9%; in the assay with M14 melanoma, 73.6%; with HCT-15 colon, 64.2%; in the assay with HT29 colon, 80.1%; with SNB-75 CNS it was 79.1%. For the same compound, the growth in the assay on SNB-19 CNS is 76.4%; in the assay on U251 CNS, 72.7%; with PC-3 prostate, 67.8%; in the assay with SK-MEL-5 melanoma it was 61.3%; in the assay with UACC-62 melanoma, 72.1%; in the assay on LOX IMVI melanoma, 84.9%. In addition, the growth in the assay on SK-MEL-28 melanoma was 97.6%.
`CCCc1cc2c(cc1CN(Cc1cc3c(cc1CCC)OCO3)C(=N)OCC)OCO2`: the growth is 97.6% with DU-145 prostate; 63.4% with K-562 leukemia; 82.8% in the assay on MALME-3M melanoma; 77.8% in the assay with MDA-MB-231 breast; 106% in the assay on RXF 393 renal; 79.2% in the assay with SF-268 CNS. The growth was 112% with SF-539 CNS; 83.9% with UACC-257 melanoma; 85.9% in the assay on M14 melanoma; 94.8% in the assay with HCT-15 colon; 52.4% with HT29 colon; 95.6% in the assay with SNB-75 CNS. The growth was 94% with SNB-19 CNS; 67.3% in the assay with U251 CNS; 88.8% in the assay with SK-MEL-5 melanoma; 77.2% in the assay with UACC-62 melanoma; 83.6% with LOX IMVI melanoma; 102% in the assay on SK-MEL-28 melanoma.
Regarding `N=c1n(Cc2ccccc2)c(N)cc(=O)n1Cc1ccccc1`, the growth in the assay on DU-145 prostate is -19.6% (active); in the assay with K-562 leukemia, 21%; in the assay with MALME-3M melanoma, 23.3%; in the assay on MDA-MB-231 breast, 83%; in the assay with RXF 393 renal, -15.5% (active); in the assay on SF-268 CNS it was 2.59% (active). Further, the growth in the assay on SF-539 CNS was 12.5%; in the assay with UACC-257 melanoma it was 43.8%; with M14 melanoma, 84.6%; in the assay on HCT-15 colon, 45.8%; with HT29 colon it was 26.8%; in the assay with SNB-75 CNS, 36.6%. Moreover, the growth in the assay on SNB-19 CNS is 52.8%; in the assay with U251 CNS it was 25.4%; with PC-3 prostate, 37.5%; with SK-MEL-5 melanoma, 2.83% (active); with UACC-62 melanoma, 33.8%; in the assay with LOX IMVI melanoma it was 14.2%. For the same compound, in the assay with SK-MEL-28 melanoma, the growth is 60.8%.
Regarding `Fc1[nH]nc2ccc([C@@H]3Nc4ccc5[nH]ncc5c4[C@H]4C5CCC(C5)[C@@H]34)cc12` (some centres undefined), the growth in the assay with DU-145 prostate is 15.1%; in the assay with K-562 leukemia, 15.1%; in the assay with MALME-3M melanoma it was 48.5%; with MDA-MB-231 breast, 46.2%; in the assay on RXF 393 renal, -6.05% (active); in the assay on SF-268 CNS it was 57.5%. The growth was -15.9% (active) in the assay with SF-539 CNS; 82.2% with UACC-257 melanoma; 21.2% in the assay on M14 melanoma; 34.5% in the assay with HCT-15 colon; 8.7% (active) with HT29 colon; -14.8% (active) in the assay on SNB-75 CNS. Moreover, the growth with SNB-19 CNS was 36.6%; in the assay with U251 CNS it was 25.8%; in the assay on SK-MEL-5 melanoma, 25.7%; in the assay on UACC-62 melanoma, 27.5%; with LOX IMVI melanoma it was 48.3%; in the assay on SK-MEL-28 melanoma, 54.8%.
With `CC(=O)O[C@H]1[C@H](CC#CC#CC[C@@H]2C[C@]3(C)[C@H]4CC=C5[C@H]6[C@@H](C)[C@H](C)CC[C@]6(C(=O)NCCCCCCCCN)CC[C@@]5(C)[C@]4(C)CC[C@H]3C(C)(C)[C@H]2OC(C)=O)C[C@]2(C)[C@H]3CC=C4[C@H]5[C@@H](C)[C@H](C)CC[C@]5(C(=O)NCCCCCCCCN)CC[C@@]4(C)[C@]3(C)CC[C@H]2C1(C)C`, the growth in the assay on DU-145 prostate is 110%; in the assay with K-562 leukemia, 108%; in the assay on MALME-3M melanoma it was 105%; in the assay on MDA-MB-231 breast, 103%; in the assay with RXF 393 renal, 94.6%; with SF-268 CNS, 102%. Moreover, the growth in the assay with SF-539 CNS was 94.1%; in the assay on UACC-257 melanoma, 106%; in the assay with M14 melanoma, 102%; in the assay on HCT-15 colon, 108%; in the assay with HT29 colon, 98.2%; with SNB-75 CNS, 94.7%. The growth in the assay with SNB-19 CNS is 107%; in the assay on U251 CNS, 98.2%; with PC-3 prostate it was 92.8%; in the assay with SK-MEL-5 melanoma, 105%; in the assay with UACC-62 melanoma, 112%; with LOX IMVI melanoma it was 96.9%. The growth with SK-MEL-28 melanoma is 124%.
Regarding `COc1ccccc1/C=N\NC(=S)Nc1ccc(F)cc1`, the growth was 98.6% in the assay on DU-145 prostate; 32.3% in the assay with K-562 leukemia; 65% with MALME-3M melanoma; 59.8% in the assay with MDA-MB-231 breast; 88.2% with RXF 393 renal; 91.6% in the assay with SF-268 CNS. Also, the growth in the assay with SF-539 CNS was 73.3%; in the assay on UACC-257 melanoma it was 77.2%; with M14 melanoma, 48.4%; with HCT-15 colon, 50.8%; in the assay on HT29 colon, 46.9%; in the assay with SNB-75 CNS, 84.4%. For the same compound, the growth with SNB-19 CNS was 89.1%; in the assay with U251 CNS, 62%; in the assay with PC-3 prostate, 83%; in the assay on SK-MEL-5 melanoma, 85.1%; with UACC-62 melanoma it was 58.9%; in the assay with LOX IMVI melanoma it was 78.4%. Besides, in the assay with SK-MEL-28 melanoma, the growth is 78.3%.
As to `O=c1[nH]c2ccccc2n2cc3cccnc3c12`, the growth was 87.5% in the assay with DU-145 prostate; 47.2% with K-562 leukemia; 116% in the assay on MALME-3M melanoma; 65.7% with MDA-MB-231 breast; 80.8% with RXF 393 renal; 79.3% in the assay on SF-268 CNS. Also, the growth with SF-539 CNS is 75.5%; in the assay with UACC-257 melanoma, 97.1%; with M14 melanoma it was 84.1%; in the assay on HCT-15 colon it was 70.2%; in the assay on HT29 colon, 42.3%; with SNB-75 CNS, 86.2%. Further, the growth is 71% with SNB-19 CNS; 76.6% in the assay on U251 CNS; 84.7% in the assay on PC-3 prostate; 73.2% in the assay with SK-MEL-5 melanoma; 53% with UACC-62 melanoma; 65.6% with LOX IMVI melanoma. Moreover, in the assay on SK-MEL-28 melanoma, the growth is 107%.
In the case of `Nc1nc(N)c2cc(CNc3ccc(Cl)c(Cl)c3)ccc2n1`, the growth in the assay with DU-145 prostate is 44.6%; in the assay on K-562 leukemia, -72.3% (active); in the assay on MALME-3M melanoma, 47.1%; with MDA-MB-231 breast, -23.9% (active); with RXF 393 renal, 26.5%; in the assay on SF-268 CNS, 35%. Moreover, the growth with SF-539 CNS is 23.7%; in the assay on UACC-257 melanoma it was 32.4%; in the assay on M14 melanoma it was -69.7% (active); in the assay on HCT-15 colon it was 9.76% (active); in the assay with HT29 colon, -75.2% (active); in the assay on SNB-75 CNS it was 40.1%. The growth in the assay on U251 CNS was -78.1% (active); in the assay on PC-3 prostate it was 22.5%; with SK-MEL-5 melanoma, 15.4%; in the assay with UACC-62 melanoma, 21%; with LOX IMVI melanoma, -54.8% (active); in the assay on SK-MEL-28 melanoma, 60.1%.

Values taken from PubChem BioAssay (NCI).
